These results are taken from PubChem BioAssay AID463190 (Sanford-Burnham Center for Chemical Genomics, 2010).

The whole screen tested about 330,000 compounds, of which about 7,300 (2.2%) were called active.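 Rule for the calls: active = inhibition of at least 40%; inactive = the rest.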 The entries come from a sample that favours actives as a whole.

A short description of the assay: growth inhibition of tim10-1 ts yeast – luminescence, uHTS, primary screen (AID 463190).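 Note: mutant grown at 25 °C; 0% = DMSO wells with yeast and 100% = wells holding no yeast.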 The following applies: S. cerevisiae tim10-1 ts strain growth, BacTiter-Glo, 24 h; at 20 µM; stronger effect = higher value.
Regarding `CCOC(=O)Cn1c(O)c(N=NC(=O)CNC(=O)Cc2ccccc2)c2ccccc21`, the inhibition (commonly the change of the read-out against control, counted positive when it falls) was -11.5% (inactive).
Turning to `CN(C(=O)CCN1C(=O)/C(=C/c2ccccc2F)SC1=S)C1CCS(=O)(=O)C1` (configuration not stated), the inhibition was 6.93% (inactive).
Next, `Cc1nc(NC(=O)CCC(=O)O)sc1C(=O)N(C)C`: 3.6% (inactive); `CC(=O)c1cccc(NC(=O)C2COc3ccccc3O2)c1` (configuration not stated): 6.4% (inactive); `COC(=O)c1ccc(NC(=O)c2ccccc2NS(=O)(=O)c2ccccc2)cc1`: 40.3% (active).
Next, `C/C(=N\Nc1ccc([N+](=O)[O-])cc1)c1ccc(-n2nncc2C(C)(C)C)cc1`: -1.51% (inactive); `COc1cc(C(=O)OCc2cc(=O)n3ccsc3n2)ccc1OC(C)C`: -4.26% (inactive); `CC(=O)NCCNC(=O)c1cc(-c2cccc3ccccc23)nc2ccccc12`: 3.15% (inactive).
For the compound `Cc1nn2c(c1-c1ccccc1)N=C(c1ccco1)CC2c1ccccc1` (configuration not stated), the inhibition is 45.5% (active).
The value for `COc1ccc(NC(=O)C(CC(C)C)NC(=O)C2CCC(C)CC2)cc1` (configuration not stated) was 23.1% (inactive); that for `COc1ccc(S(=O)(=O)NCCCc2ccccc2)cc1` was 19.3% (inactive).
Consider `COc1ccc(/C=C2/SC(=O)N(CCCCCC(=O)Nc3ccccc3C(=O)O)C2=S)cc1`, for which the inhibition was 40% (active).
The value for `CCCn1nnc2sc3c(c2c1=O)CCC(C)C3` (configuration not stated) was 9.67% (inactive).
On to `COc1ccc(Cl)cc1NC(=O)Cn1nc(-c2ccc(C)cc2)n(C)c1=S`, for which the inhibition was 2.15% (inactive).
For the compound `O=C1N=C2SCCN2/C1=C\c1c(Cl)cccc1Cl`, the inhibition is -18.2% (inactive).
Consider `CC1=NNC(=O)C1CC(=O)N/N=C/c1ccncc1` (configuration not stated), for which the inhibition is 7.67% (inactive).
Next, `CCOC(=O)N1CCC(N2Cc3cccc(C(=O)Nc4ccc(S(=O)(=O)N(CC)CC)cc4)c3C2=O)CC1`: 17.7% (inactive); `Cc1cc(SCc2c(F)cccc2Cl)nc(=O)[nH]1`: 6.52% (inactive).
Next, `COC(=O)[C@H](C(C)C)n1c(C)c(C(C)=O)c(C(C)=O)c1C`: 0.67% (inactive).
For `COc1ccc(C(=O)Nc2ccccc2C(=O)N/N=C/c2ccccc2OC)cc1`, the inhibition is 66.7% (active).
The value for `CCN1CCN(c2nc(Nc3cccc(F)c3)nc(N)c2[N+](=O)[O-])CC1` was 9.58% (inactive); that for `O=C(Nc1ccncc1)c1ccc(Cl)c([N+](=O)[O-])c1` was -50.2% (inactive).
Regarding `COc1cc(C=O)ccc1Oc1nnnn1-c1ccccc1`, the inhibition is 22.8% (inactive).
For the compound `COc1ccc(CNC(=O)/C(C#N)=C/c2cccc(OC)c2OC)cc1`, the inhibition is 63.8% (active).
As to `C/C(=N\N1CCN(Cc2ccc(C)cc2)CC1)c1ccco1`, the inhibition is -7.59% (inactive).
Turning to `COC(=O)CSc1nnc(NC(=O)CCc2ccccc2)s1`, the inhibition is 17.2% (inactive).
On to `C#CCN1C(=O)C(O)(CC(=O)c2cc(OC)ccc2OC)c2ccccc21` (configuration not stated), for which the inhibition is 41.9% (active).
Regarding `O=c1nc2s/c(=C\c3ccco3)c(=O)n2nc1Cc1ccccc1`, the inhibition is 63% (active).
The value for `COc1ccc(NC(=O)CCNC(=O)Cn2cnc3sc4c(c3c2=O)CCCC4)cc1OC` was -10.3% (inactive).
For the compound `COC(=O)c1cc(S(=O)(=O)NCC2CCN(Cc3ccc(Cl)cc3)CC2)cn1C`, the inhibition was -24.4% (inactive).
With `Cc1[nH]c2ccccc2c1C(=O)C(C)Sc1nnc(C2CC2)o1` (configuration not stated), the inhibition was -11.7% (inactive).
The value for `CCCc1nn2c(=O)cc(CSCC(=O)Nc3cccc(C)c3)nc2s1` was 5.18% (inactive).
Next, `Cc1cc(C)cc(NC(=O)c2cccc(NC(=O)C3C4CC5OC(=O)C3C5C4)c2)c1` (configuration not stated): 4.38% (inactive).
With `COC(=O)NC1(C(F)(F)F)NC(=O)N(C2CCCCC2)C1=O` (configuration not stated), the inhibition is -0.477% (inactive).
Regarding `C#CC(CCN1CCCCC1)(OC)c1ccccc1` (configuration not stated), the inhibition is 7.91% (inactive).
As for `COc1ccc(CN2CC[C@H]3C=CC[C@@H](C(=O)N4CCOCC4)[C@H]3C2=O)cc1OC`, the inhibition is 6.76% (inactive).
The value for `CC1CCCC(C)N1C(=O)CN1CCN(c2nc(-c3ccc(F)cc3)cs2)CC1` (configuration not stated) was 56.2% (active); that for `O=C(Nc1nnc(CCN2CCCCC2)s1)c1cccc(Cl)c1` was -12.8% (inactive); that for `Cc1cccc(OCCNC(=S)NC(=O)c2cccnc2)c1` was 45.9% (active).
`C=CCNC(=O)c1ccccc1SCc1c(C)noc1C`: the inhibition is 18% (inactive).
Next, `CN(Cc1ccccc1)CC(O)COc1ccc(CNCc2cc3ccccc3s2)cc1` (configuration not stated): -10.1% (inactive).
Next, `O=C(CNS(=O)(=O)c1ccccc1)NCC(=O)OCc1ccccc1F`: 9.03% (inactive); `CSCC[C@H](NC(=O)NC1CCCC1)C(=O)O`: 3.78% (inactive).
Next, `Cc1ccc(NCc2n[nH]c(=S)n2-c2ccccc2)cc1Cl`: 23% (inactive); `Cc1ccc(C)c(N2CCN(C(=O)CCc3nc4ccccc4[nH]3)CC2)c1`: 22.3% (inactive).
Consider `COc1ccc(OCC(=O)NNC(=O)C2CCC2)cc1`, for which the inhibition was -8.95% (inactive).
The value for `CCOc1cc(C(=O)Nc2ncccn2)cc(OCC)c1OCC` was 8.23% (inactive).
